Source: PubChem BioAssay (EPA / NIEHS)
Inconclusive results are not listed. Active and inactive are the calls of the source. How the source made its calls, unless noted: active means hit-call score of the fitted dose curve at least 0.9, where 1 is the maximum; inactive means score below 0.9.

Columns and labels:
[1] = target: Myc proto-oncogene protein (Homo sapiens) (UniProt P01106); test: ATG_Myc_CIS: Attagene CIS-FACTORIAL HepG2 Assay for human Myelocytomatosis (Myc) Proto-Oncogene Transcription Factor (AID 2282990); settings: HepG2, Attagene cis-reporter transcription factor activity; actives raise or lower the signal
Sequence of Myc proto-oncogene protein (Homo sapiens) (P01106 whole entry, looked up, the tested form may be a part): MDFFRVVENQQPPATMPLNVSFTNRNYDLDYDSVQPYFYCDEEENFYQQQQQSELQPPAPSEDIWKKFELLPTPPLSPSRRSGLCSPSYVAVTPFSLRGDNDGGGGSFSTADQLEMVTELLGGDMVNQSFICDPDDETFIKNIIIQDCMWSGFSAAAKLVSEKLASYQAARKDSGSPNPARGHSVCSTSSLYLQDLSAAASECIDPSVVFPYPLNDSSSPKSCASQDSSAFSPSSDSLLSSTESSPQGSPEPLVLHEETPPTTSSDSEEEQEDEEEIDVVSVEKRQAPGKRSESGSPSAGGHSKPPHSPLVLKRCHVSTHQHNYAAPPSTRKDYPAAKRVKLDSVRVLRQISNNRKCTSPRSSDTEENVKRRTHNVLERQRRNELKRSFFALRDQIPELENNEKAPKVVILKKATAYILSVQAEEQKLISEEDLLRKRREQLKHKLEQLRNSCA
Summary of the method: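 After 24 h chemical treatment of HepG2 cells carrying multiplexed cis-regulated reporter constructs, reporter transcripts quantified by RT-PCR and capillary electrophoresis of fluorescent fragments. Gain or loss fitted against DMSO baseline.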

[2] = ATG_NF_kB_CIS: Attagene CIS-FACTORIAL HepG2 Assay for human Nuclear Factor Kappa B (NF-kB) (AID 2282991); settings: HepG2 Attagene cis-factorial NF-kB reporter mRNA; actives raise or lower the signal
Summary of the method: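 Measures mRNA induction of an NF-kB-responsive cis-element reporter in HepG2 cells transfected with multiple reporter units, sampled 24 h post-dosing; quantified by fluorescence after RT-PCR and capillary electrophoresis, fitted for activation or inhibition against DMSO.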

[3] = ATG_NRF2_ARE_CIS: Attagene CIS-FACTORIAL HepG2 Assay for human Nuclear Factor Erythroid 2 Related Factor 2 (NFR2) response to Antioxidant Response Elements (ARE) (AID 2282992); settings: HepG2 Attagene ARE/NRF2 reporter, transcription factor activity; actives raise or lower the signal;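 on AC50: reporter mRNA level measured by RT-PCR and capillary electrophoresis fluorescence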
Summary of the method: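 Transient MRTU transfection of HepG2; 24 h compound exposure; TriZol RNA, RT with oligo(dT), PCR, 6-FAM primer extension, HpaI cut, CE. Bidirectional fit vs DMSO.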

[4] = ATG_Oct_MLP_CIS: Attagene CIS-FACTORIAL HepG2 Assay for human Octamer-Binding Transcription Factor (Oct) (AID 2282993); settings: HepG2 Attagene cis-factorial Oct reporter, mRNA; actives raise or lower the signal
Summary of the method: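 HepG2, transient MRTU transfection, cis promoter elements; 24 h dosing; RT-PCR/CE fluorescence read-out of reporter mRNA; fit both directions vs DMSO.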

[5] = target: Cellular tumor antigen p53 (Homo sapiens) (UniProt P04637); test: ATG_p53_CIS: Attagene CIS-FACTORIAL HepG2 Assay for human p53 Transcription Factor (AID 2282994); settings: HepG2 p53 cis-element reporter, Attagene mRNA; actives raise or lower the signal
Sequence of Cellular tumor antigen p53 (Homo sapiens) (P04637 whole entry, looked up): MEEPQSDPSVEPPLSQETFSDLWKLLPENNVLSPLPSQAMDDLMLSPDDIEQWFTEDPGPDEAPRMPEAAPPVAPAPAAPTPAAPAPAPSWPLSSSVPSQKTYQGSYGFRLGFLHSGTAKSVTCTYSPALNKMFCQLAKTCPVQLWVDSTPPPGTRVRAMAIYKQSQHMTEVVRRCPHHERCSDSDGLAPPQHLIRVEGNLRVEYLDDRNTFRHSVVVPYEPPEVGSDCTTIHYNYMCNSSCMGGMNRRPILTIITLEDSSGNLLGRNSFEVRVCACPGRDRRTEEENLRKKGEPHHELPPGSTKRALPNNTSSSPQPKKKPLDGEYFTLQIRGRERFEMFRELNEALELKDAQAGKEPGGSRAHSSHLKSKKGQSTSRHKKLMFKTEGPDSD
Summary of the method: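 HepG2, transient MRTU transfection (cis promoter elements, endogenous TFs); 24 h dosing; RNA isolation, RT-PCR, 6-FAM primer extension, HpaI digest, CE fluorescence; bidirectional fit vs DMSO.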

[6] = target: human Peroxisome Proliferator-activated Receptor delta (PPARd), PPARD (gene 5467) (UniProt Q03181); test: ATG_PPARd_TRANS: Attagene TRANS-FACTORIAL HepG2 Assay for human Peroxisome Proliferator-activated Receptor delta (PPARd) (AID 2283002; active means hit-call score of the fitted dose curve at least 0.9, where 1 is the maximum)
Sequence of human Peroxisome Proliferator-activated Receptor delta (PPARd), PPARD (gene 5467) (Q03181 whole entry, looked up, the tested form may be a part): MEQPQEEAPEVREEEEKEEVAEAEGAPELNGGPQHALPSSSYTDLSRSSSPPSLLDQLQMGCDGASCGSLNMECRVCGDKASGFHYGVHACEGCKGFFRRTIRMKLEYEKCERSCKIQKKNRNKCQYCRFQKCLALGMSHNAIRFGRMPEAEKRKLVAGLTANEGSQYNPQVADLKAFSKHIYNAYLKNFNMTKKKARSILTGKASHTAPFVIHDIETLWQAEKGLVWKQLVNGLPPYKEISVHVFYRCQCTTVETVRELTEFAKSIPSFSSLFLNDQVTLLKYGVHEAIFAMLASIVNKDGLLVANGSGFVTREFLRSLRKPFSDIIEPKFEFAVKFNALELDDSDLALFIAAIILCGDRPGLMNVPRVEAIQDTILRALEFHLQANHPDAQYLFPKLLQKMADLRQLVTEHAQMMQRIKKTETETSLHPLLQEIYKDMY
Summary of the method: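 Read-out is induced reporter mRNA, quantified by RT-PCR with fluorescent labelling and capillary electrophoresis after 24 h dosing. Cells are HepG2 transiently carrying multiple GAL4-UAS reporter units driven by exogenous NR-GAL4 chimeras; DMSO serves as baseline.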

[7] = target: Peroxisome proliferator-activated receptor gamma (Homo sapiens) (UniProt P37231); test: ATG_PPARg_TRANS: Attagene TRANS-FACTORIAL HepG2 Assay for human Peroxisome Proliferator-activated Receptor-gamma (PPARg) (AID 2283007; active means hit-call score of the fitted dose curve at least 0.9, where 1 is the maximum)
Sequence of Peroxisome proliferator-activated receptor gamma (Homo sapiens) (P37231 whole entry, looked up, the tested form may be a part): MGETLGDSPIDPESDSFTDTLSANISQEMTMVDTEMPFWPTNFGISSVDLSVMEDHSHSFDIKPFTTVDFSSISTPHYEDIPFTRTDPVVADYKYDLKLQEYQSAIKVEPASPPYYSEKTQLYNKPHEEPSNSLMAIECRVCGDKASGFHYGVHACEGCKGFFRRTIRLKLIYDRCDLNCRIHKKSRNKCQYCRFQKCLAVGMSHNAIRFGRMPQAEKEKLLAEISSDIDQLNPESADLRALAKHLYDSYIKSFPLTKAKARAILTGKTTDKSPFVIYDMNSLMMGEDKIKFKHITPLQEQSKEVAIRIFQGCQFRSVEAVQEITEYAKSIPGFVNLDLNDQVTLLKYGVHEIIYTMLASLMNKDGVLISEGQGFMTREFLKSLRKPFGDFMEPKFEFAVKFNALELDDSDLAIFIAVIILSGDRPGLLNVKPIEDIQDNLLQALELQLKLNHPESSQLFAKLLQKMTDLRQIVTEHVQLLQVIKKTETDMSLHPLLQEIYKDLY
Summary of the method: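 Gain-of-signal endpoint relative to DMSO, derived from reporter mRNA levels quantified by RT-PCR and capillary electrophoresis. Cells were HepG2 transiently expressing a chimeric NR-Gal4 construct with GAL4-UAS reporters, exposed to chemicals for 24 h.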

[8] = target: Nuclear receptor subfamily 1 group I member 2 (Homo sapiens) (UniProt O75469); test: ATG_PXR_TRANS: Attagene TRANS-FACTORIAL HepG2 Assay for human Pregnane X Receptor (PXR) (AID 2283008; active means hit-call score of the fitted dose curve at least 0.9, where 1 is the maximum)
Sequence of Nuclear receptor subfamily 1 group I member 2 (Homo sapiens) (O75469 whole entry, looked up, the tested form may be a part): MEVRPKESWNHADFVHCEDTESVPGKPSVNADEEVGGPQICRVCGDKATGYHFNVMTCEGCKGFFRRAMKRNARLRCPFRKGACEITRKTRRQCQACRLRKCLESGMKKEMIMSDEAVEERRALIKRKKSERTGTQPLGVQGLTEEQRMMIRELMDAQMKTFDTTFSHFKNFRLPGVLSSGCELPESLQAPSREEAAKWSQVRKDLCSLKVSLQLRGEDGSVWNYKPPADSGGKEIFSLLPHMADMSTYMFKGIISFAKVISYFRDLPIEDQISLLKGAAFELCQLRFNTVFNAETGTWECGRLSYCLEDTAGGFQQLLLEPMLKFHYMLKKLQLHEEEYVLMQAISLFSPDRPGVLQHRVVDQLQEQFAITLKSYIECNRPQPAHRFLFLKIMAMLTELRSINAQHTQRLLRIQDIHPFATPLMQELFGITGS
Summary of the method: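 Read-out is fluorescence of labelled reporter cDNA fragments separated by capillary electrophoresis after RT-PCR and HpaI digestion. Source: HepG2 cells carrying PXR-GAL4/UAS reporter constructs, treated 24 h; activity fitted upward relative to DMSO.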

[9] = ATG_NFI_CIS: Attagene CIS-FACTORIAL HepG2 Assay for human Nuclear Factor I (NFI) (AID 2282989); settings: HepG2 cis-regulatory reporter, NFI response element transcription; actives raise or lower the signal
Summary of the method: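 Cells: human liver HepG2, transiently transfected with promoter-regulated reporter transcription units. Exposure 24 h. Detection: fluorescent RT-PCR products separated by capillary electrophoresis, normalised to DMSO negative control.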

[10] = target: human Peroxisome Proliferator-activated Receptor alpha (PPARa), PPARA (gene 5465) (UniProt Q07869); test: ATG_PPARa_TRANS: Attagene TRANS-FACTORIAL HepG2 Assay for human Peroxisome Proliferator-activated Receptor alpha (PPARa) (AID 2283001; active means hit-call score of the fitted dose curve at least 0.9, where 1 is the maximum)
Sequence of human Peroxisome Proliferator-activated Receptor alpha (PPARa), PPARA (gene 5465) (Q07869 whole entry, looked up, the tested form may be a part): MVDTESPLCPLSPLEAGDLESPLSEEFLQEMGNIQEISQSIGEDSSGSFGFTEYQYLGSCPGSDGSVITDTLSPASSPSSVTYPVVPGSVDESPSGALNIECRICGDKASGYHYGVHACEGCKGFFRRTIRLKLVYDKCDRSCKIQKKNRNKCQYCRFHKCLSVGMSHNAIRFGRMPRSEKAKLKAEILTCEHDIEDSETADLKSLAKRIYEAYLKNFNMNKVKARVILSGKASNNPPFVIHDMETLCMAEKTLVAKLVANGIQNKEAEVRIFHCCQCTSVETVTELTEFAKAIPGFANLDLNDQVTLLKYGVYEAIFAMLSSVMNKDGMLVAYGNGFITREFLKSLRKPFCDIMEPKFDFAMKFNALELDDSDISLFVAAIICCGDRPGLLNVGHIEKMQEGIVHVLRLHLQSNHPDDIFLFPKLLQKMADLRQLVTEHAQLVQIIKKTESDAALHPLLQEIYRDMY
Summary of the method: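 Read-out is fluorescence of reporter cDNA fragments resolved by capillary electrophoresis after RT-PCR. Human HepG2 liver cells carried transfected PPARa-Gal4 chimera and GAL4-UAS reporter units, treated 24 h; activity scored as increase over DMSO.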

[11] = BSK_3C_TissueFactor: BioMAP Diversity Plus: 3C Assay for Tissue Factor Biomarker Activity (AID 2282997); settings: BioMAP 3C HUVEC, tissue factor biomarker readout; actives raise or lower the signal
Summary of the method: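 Human vascular primary cells (umbilical vein endothelium) received test chemical; Tissue Factor was determined by ELISA at 24 h, and both gain and loss of signal versus DMSO were fitted.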

[12] = BSK_3C_uPAR: BioMAP Diversity Plus: 3C Assay for Urokinase-type plasminogen activator receptor (uPAR) Biomarker Activity (AID 2282998); settings: BioMAP 3C HUVEC, uPAR biomarker ELISA; actives raise or lower the signal
Summary of the method: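 A multiplexed primary-cell system built on human umbilical vein endothelium was used, with chemical present for 24 h before reading. Cell-surface uPAR was detected by ELISA; signal change in either direction counted against DMSO.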

[13] = BSK_4H_Eotaxin3: BioMAP Diversity Plus: 4H Assay for Eotaxin 3 Biomarker Activity (AID 2283000); settings: primary human endothelial cells (HUVEC); actives raise or lower the signal;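 further: CCL26 protein level quantified by ELISA in parallel with SRB cytotoxicity check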
Summary of the method: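 Readout is Eotaxin-3 (CCL26) level by ELISA in primary human umbilical vein endothelial cells harvested 24 h after chemical exposure; activity fitted in both directions against DMSO control.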

[14] = read-out: Intercellular Adhesion Molecule 1 (ICAM1), ICAM1 (gene 3383); test: BSK_3C_ICAM1: BioMAP Diversity Plus: 3C Assay for Intercellular Adhesion Molecule 1 (ICAM1) Biomarker Activity (AID 2283003); settings: primary human endothelial cells (HUVEC); actives raise or lower the signal
Summary of the method: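 HUVEC primary cells stimulated under 3C conditions; ICAM1 measured by ELISA 24 h after compound dosing. Curves fitted bidirectionally against the DMSO baseline. Overt cytotoxicity checked by SRB staining of parallel cultures.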

[15] = BSK_3C_Proliferation: Cell Proliferation Assessment in the BioMAP Diversity Plus: 3C Assay (AID 2283006); settings: primary human endothelial cells (HUVEC)
Summary of the method: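 Subconfluent HUVEC (3C system) cultured with chemical; relative cell number read at 48 h by sulforhodamine B total-protein staining (0.1% SRB after 10% TCA fixation, 560 nm). Bidirectional fit relative to DMSO.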

[16] = target: Retinoic acid receptor alpha (Homo sapiens) (UniProt P10276); test: ATG_RARa_TRANS: Attagene TRANS-FACTORIAL HepG2 Assay for human Retinoic Acid Receptor alpha (RARa) (AID 2283005; active means hit-call score of the fitted dose curve at least 0.9, where 1 is the maximum)
Sequence of Retinoic acid receptor alpha (Homo sapiens) (P10276 whole entry, looked up, the tested form may be a part): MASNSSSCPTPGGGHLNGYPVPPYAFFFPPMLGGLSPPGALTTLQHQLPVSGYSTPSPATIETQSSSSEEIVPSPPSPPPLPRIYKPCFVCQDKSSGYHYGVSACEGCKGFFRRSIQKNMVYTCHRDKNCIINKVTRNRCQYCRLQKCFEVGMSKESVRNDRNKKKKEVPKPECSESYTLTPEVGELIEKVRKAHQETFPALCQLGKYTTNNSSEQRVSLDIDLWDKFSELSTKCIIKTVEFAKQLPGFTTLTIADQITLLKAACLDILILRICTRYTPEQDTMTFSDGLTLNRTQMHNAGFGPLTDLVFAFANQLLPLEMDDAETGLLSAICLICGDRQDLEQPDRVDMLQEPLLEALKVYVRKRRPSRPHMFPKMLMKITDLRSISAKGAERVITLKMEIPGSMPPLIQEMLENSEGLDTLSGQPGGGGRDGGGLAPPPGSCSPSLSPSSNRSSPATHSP
Summary of the method: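 Reporter transcripts, measured by RT-PCR with fluorescent labeling and capillary electrophoresis after 24 h dosing, reflect activity of an exogenous human RARa–GAL4 fusion in transiently transfected HepG2. Fitted for increase relative to DMSO.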

[17] = target: human Retinoic Acid Receptor gamma (RARg), RARG (gene 5916) (UniProt P13631); test: ATG_RARg_TRANS: Attagene TRANS-FACTORIAL HepG2 Assay for human Retinoic Acid Receptor gamma (RARg) (AID 2283009; active means hit-call score of the fitted dose curve at least 0.9, where 1 is the maximum)
Sequence of human Retinoic Acid Receptor gamma (RARg), RARG (gene 5916) (P13631 whole entry, looked up, the tested form may be a part): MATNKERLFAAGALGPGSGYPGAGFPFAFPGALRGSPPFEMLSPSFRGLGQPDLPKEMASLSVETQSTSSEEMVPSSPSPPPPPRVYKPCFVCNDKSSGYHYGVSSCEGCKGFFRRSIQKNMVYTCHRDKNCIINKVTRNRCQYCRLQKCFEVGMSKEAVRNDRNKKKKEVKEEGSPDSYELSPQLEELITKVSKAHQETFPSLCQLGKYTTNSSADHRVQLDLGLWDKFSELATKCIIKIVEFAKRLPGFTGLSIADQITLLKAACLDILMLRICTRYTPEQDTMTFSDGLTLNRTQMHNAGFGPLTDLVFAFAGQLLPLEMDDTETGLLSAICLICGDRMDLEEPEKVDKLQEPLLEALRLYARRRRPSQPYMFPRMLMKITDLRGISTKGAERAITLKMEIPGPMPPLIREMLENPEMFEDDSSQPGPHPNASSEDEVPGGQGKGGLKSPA
Summary of the method: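 HepG2 transiently transfected with GAL4-UAS reporter units and chimeric NR-Gal4 constructs; 24 h compound exposure. Reporter mRNA quantified by RT-PCR, FAM labeling, HpaI digestion and capillary electrophoresis; gain-of-signal versus DMSO.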

[18] = target: human RAR-related Orphan Receptor beta (RORb), RORB (gene 6096) (UniProt Q92753); test: ATG_RORb_TRANS: Attagene TRANS-FACTORIAL HepG2 Assay for human RAR-related Orphan Receptor beta (RORb) (AID 2283010; active means hit-call score of the fitted dose curve at least 0.9, where 1 is the maximum)
Sequence of human RAR-related Orphan Receptor beta (RORb), RORB (gene 6096) (Q92753 whole entry, looked up, the tested form may be a part): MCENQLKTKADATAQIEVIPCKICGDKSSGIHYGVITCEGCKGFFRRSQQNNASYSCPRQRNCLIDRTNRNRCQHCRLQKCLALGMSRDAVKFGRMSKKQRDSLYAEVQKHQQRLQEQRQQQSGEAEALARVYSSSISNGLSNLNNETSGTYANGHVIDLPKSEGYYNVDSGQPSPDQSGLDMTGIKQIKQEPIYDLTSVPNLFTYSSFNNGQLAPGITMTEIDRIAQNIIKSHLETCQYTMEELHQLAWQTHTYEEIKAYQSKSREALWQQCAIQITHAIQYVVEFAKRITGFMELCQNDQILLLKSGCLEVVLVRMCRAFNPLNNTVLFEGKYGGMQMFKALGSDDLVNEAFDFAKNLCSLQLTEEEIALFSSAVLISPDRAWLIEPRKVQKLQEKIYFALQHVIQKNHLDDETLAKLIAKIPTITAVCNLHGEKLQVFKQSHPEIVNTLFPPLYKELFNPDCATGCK
Summary of the method: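 HepG2 cells transiently transfected with GAL4-UAS reporter units expressing chimeric NR-Gal4 protein; reporter mRNA measured 24 h after dosing by RT-PCR, 6-FAM labelling and capillary electrophoresis. Gain-of-signal fitted relative to DMSO baseline.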

Measured: AC50

CC(C)COC(=O)c1ccccc1O
inactive: [1] | [2] | [3] | [4] | [5] | [6] | [7] | [8]

CC(C)(C)c1ccc(S)cc1
inactive: [9] | [1] | [5] | [10] | [6] | [7] | [8]

O=C(O)C(F)(F)C(F)(F)C(F)(F)C(F)(F)C(F)(F)C(F)(F)C(F)(F)C(F)F
inactive: [11] | [12] | [13] | [14] | [15]

CC(C)N(c1ccccc1)C(C)C
inactive: [9] | [1] | [2] | [3] | [8]

CCCCCCCCCCCCOC(C)=O
inactive: [9] | [1] | [2] | [3] | [4] | [10] | [6] | [16] | [8] | [17] | [18]

NS(=O)(=O)c1cc(C(=O)O)c(NCc2ccco2)cc1Cl
inactive: [1] | [10] | [6] | [8] | [18]

O=S(=O)(O)C(F)(F)C(F)(F)OC(F)(F)C(F)(F)F
inactive: [11] | [12] | [13] | [14] | [15]

c1coc(CNc2ncnc3nc[nH]c23)c1
inactive: [9] | [1] | [4] | [5] | [10] | [6] | [7] | [18]
active: [3] 33.8 µM

ClCCOCCOCCCl
inactive: [9] | [1] | [4] | [5] | [10] | [6] | [16] | [7] | [18]
active: [3] 54.7 µM

CC(=O)N(C)C
inactive: [4] | [5] | [6] | [8]

O=c1cc(-c2ccc(O)cc2)oc2cc(O)cc(O)c12
inactive: [9] | [3] | [5] | [6] | [17]
active: [4] 26.5 µM | [7] 18.2 µM

CC1COC(=O)O1 (configuration not stated)
inactive: [9] | [1] | [4] | [5] | [10] | [7]

CCCCN(CCCC)CCCCCCN(CCCC)CCCC
inactive: [9] | [1] | [3] | [4] | [5] | [7] | [18]

CCOC(=O)C(=O)OCC
inactive: [9] | [1] | [2] | [4] | [5] | [10] | [6] | [18]
